Results filed as inconclusive are left out. A call without a number means that no potency is given here. The source made the active and inactive calls. The call rests on the fitted dose curve; in most records, active means well fitted inhibition curve with a large enough effect; inconclusive means small, poorly fitted or top-dose-only effect; inactive means flat fitted curve, though single readings scatter.
Tested on: Zika virus NS2B-NS3 protease
Test: Primary screen GU AMC qHTS for Zika virus inhibitors (AID 1347154); further: nearly all actives have a fitted effect of over 70% in size
Settings: Zika NS2B-NS3 unlinked protease, AMC fluorogenic substrate; series mostly up to 54.1 µM
How it was run: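 Unlinked Zika NS2B hydrophilic domain/NS3 protease domain noncovalent complex (25 nM final) in 10 mM Tris-HCl pH 8.0, 0.01% Tween 20, with AMC peptide substrate. Fluorescence (ex 340, em 450 nm) change over 15 min, room temperature; percent inhibition fitted to 4-parameter Hill equation.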
Potency means the concentration at half of the fitted maximal effect.

SMILES | Potency
CC(O)CCCCn1c(=O)c2c(ncn2C)n(C)c1=O (centres undefined) | inactive
Cc1c(I)c(=O)n(-c2ccccc2)n1C | inactive
CCCCCCCCCCCCCCCCC(C(=O)O)C(O)(CC(=O)O)C(=O)O (centres undefined) | 4.05 µM (active)
CCCCCCCCCCC(CO)CCCCCCCC (centres undefined) | inactive

— PubChem BioAssay (NCATS)
